Data from ChEMBL document CHEMBL3988442, “University of Dundee, Small-Polar-MMV Screening Library” (2021).
About 440 (0.52%) of roughly 85,000 compounds showed an effect of 50% or more. The sample as a whole holds a higher share of strong results than the screen did.

Experiment: In vitro enzyme assay to detect hydrolysis of chlorophenol red-beta-D-[…] directly proportional to the number of Toxoplasma stably expressing beta-galactosidase
Format: functional, organism-based, Toxoplasma gondii
Design: scale not given: in the data most compounds retested in dose-response had high values

Structure (SMILES)	Percent Effect (10 µM) [%]	Percent Effect (50 µM) [%]
Cc1ccc(O)c(CN(CCCn2ccnc2)Cc2ccc(C)s2)c1.O=C(O)CC(O)(CC(=O)O)C(=O)O	4.169	–
CCNC(=O)[C@@H]1C[C@H](N)CN1c1cc(C(F)(F)F)nc(N2CCCC2)n1	3.581	–
CCCC(=O)N1CCC(O)(Cn2c(CC)nc3ccccc3c2=O)CC1.Cl	-0.06406	–
COc1c(C)cnc(CN(C)C2CCN(C3CCOCC3)CC2)c1C	16.07	–
O=C(CCCn1cccn1)N[C@H]1C[C@@H]2OCC[C@H]12	–	16.13
COCCOCCCNC(=O)c1cn2cc(C)nc2s1	–	5.507
Cc1ccc(F)c(S(=O)(=O)N2C[C@H](C3CC3)[C@@H](N)C2)c1	–	7.08
CC(C)c1nc(CN2CCCC3(CCNC3)C2)co1 (stereo not given)	–	-11.26
Cc1[nH]ncc1C(=O)NCCCSCC(C)C	–	11.62
c1ccc(-c2nn3c(CN4CCOCC4)nnc3s2)nc1	71.31	–
O=S(=O)(c1ccc2c(c1)OCCO2)N1CCc2ccccc2C1	3.262	–
CCC(N)c1cnn(CC)c1 (stereo not given)	–	-19.44
CCCc1nc(NCCCOC)c2c(n1)c(C)nn2CC	90.71	–
CNc1nnc(SCc2ncc(C)o2)s1	–	-1.305
Cc1ccc(CN(C)C(=O)CSc2nncn2C)o1	–	6.979
Cc1ccc(CN(CCO)C(=O)c2cscn2)cc1	–	-0.4723
Cc1ccc(C(=O)NC2CCN(C(C)C)CC2)o1	–	-16.97
CCn1cc(CN(C)S(=O)(=O)c2cnn(C)c2)cn1	10.44	–
c1ccc(OCC2CC3(CCN(Cc4ccncc4)CC3)CO2)nc1 (stereo not given)	-2.51	–
COc1ccc(CNC(=O)C2=NN(c3ccc(C)cc3)C(=O)CN2)cc1	-0.9855	–
O=S(=O)(NCCC(O)c1cccs1)c1ccccc1 (stereo not given)	0.7722	–
O=C(NCC(O)C1CCCCC1)[C@@H](O)c1ccccc1 (stereo not given in full)	–	-2.815
Cc1nccn1CCNc1cc(C2CC(O)C2)ncn1 (stereo not given)	–	47.03
NC(=O)CN1CCCN(C(=O)c2sccc2Br)CC1	–	2.336
O=C(c1cnsn1)N1CCN(C2CC2)C(=O)C1	–	91.53

Structure (SMILES)	Percent Effect (10 µM) [%]	Percent Effect (50 µM) [%]
CNCC(=O)Nc1cc(Cl)c(OCCOC)c(Cl)c1	–	-0.6689
O=C(c1ccc(O)nc1)N1CCN(C(=O)c2ccc(F)c(F)c2)CC1	5.066	–
Cn1cc(N2CC3(COCCN(Cc4nccs4)C3)OCC2=O)cn1.O=C(O)C(F)(F)F (stereo not given)	3.864	–
CCS(=O)(=O)CCNC(C)(CO)C1CCCCC1 (stereo not given)	–	-6.595
Cc1ccc(CN(C)C(=O)CN2CCCC(Cn3cncn3)C2)cc1 (stereo not given)	-19.93	–
COc1cccc2ccc(CN3CC[C@@H](O)C3)nc12	–	11.26
O=C(CSc1nnnn1Cc1cccs1)NC1CC1	–	-25.88
Cc1oc(-c2ccccc2F)nc1C(=O)N(C)C	–	-3.464
CCCn1c(N2CCCC2)nc2c(C)nn(C)c2c1=O	74.14	–
CNC(=O)NC(=O)CSc1ccccc1F	–	-1.003
O=C(CN1CCCC(c2ccn[nH]2)C1)Nc1nc2c(s1)CCCC2 (stereo not given)	31.73	–
CCc1ccccc1NC(=O)C1=NN(C)C(=O)CC1	–	53.5
Cc1ccc(CNCCN2CCOCC2)s1	–	-0.4782
O=C(c1ccc(-c2ccc(O)nc2)s1)N1CCCCCC1	59.06	–
Cc1cc(C)n(CC2CCCN2CCCS(C)(=O)=O)n1 (stereo not given)	55.61	–
Cc1cc(CN(C)C(=O)c2cnn(C)c2C)no1	–	-0.6579
C[C@@H]1CN(C(=O)c2cc(F)cc(C#N)c2)C[C@]1(C)O	–	97.61
O=C(NCCN1CCCCC1)c1cnccn1	–	1.153
O=C(NCCNc1ncccn1)C1CC(=O)N(Cc2ccco2)C1 (stereo not given)	18.03	–
NC(=O)C[C@H](N)c1ccccc1	–	8.251
CC(C)OCCN1CCC(O)CC1	–	2.889
CC(C)c1cc(=O)[nH]c(-n2nc(C3CC3)cc2N)n1	94.68	–
Cc1c[nH]nc1C1CCN(C(=O)C2CCCC2)C1 (stereo not given)	6.331	–
C=C/C=c1\c(=C/C)oc2c(NCc3ccccc3)nc(CC)nc12	39.81	–
COC[C@@H]1CCC[C@]12CN(Cc1ccco1)CCO2.O=C(O)C(F)(F)F	-8.533	–

Structure (SMILES)	Percent Effect (10 µM) [%]	Percent Effect (50 µM) [%]
Cc1cc(F)ccc1N1CCC(N2C[C@@H](C)[C@@](C)(O)C2)CC1	24.01	–
CN1CCN(C)C2(CCN(C(=O)C(C)(C)O)CC2)C1	–	7.866
CN(C)S(=O)(=O)N1CCCC1c1ccsc1 (stereo not given)	–	2.745
CCS(=O)(=O)NCCCN(C)C1CCSC1 (stereo not given)	–	-2.223
CCNC(=O)CN1CCN(Cc2cccnc2N)CC1	–	3.908
CC(C)COCCC(=O)Nc1c(-c2ccc(F)cc2)ncn1C	2.891	–
Cc1nc(CC(=O)NCCN2CCNC2=O)c(C)s1	–	-2.42
O=C(Nc1ccc(-n2nccn2)cc1)N1CCC(O)C1 (stereo not given)	–	-2.451
CC(C)OCC(O)CN1CCN(C(C)C)CC1 (stereo not given)	–	-5.583
COc1ccc(CC#N)cc1S(C)(=O)=O	–	54.15
CCNC(=O)NCc1ncoc1C	–	-6.658
O=C(Nc1nncs1)c1cccc(O)c1	–	-14.91
Cc1cc(C)n(-c2cncc(NCCNC(=O)C3CCCC3)n2)n1	-17.81	–
CCN1CCN(S(=O)(=O)c2cnc(NC(C)=O)s2)CC1	-3.243	–
N#Cc1cc(F)c(S(=O)(=O)NCCN)c(F)c1	–	-7.913
COc1cccc(CO)n1	–	-5.543
CC(C)(C)c1cc(NC(=O)CN2CCC(O)CC2)on1	–	-5.429
Cc1nc(C)c(CNC(=O)c2ccnnc2)s1	–	-0.5239
COc1ccc(N2Cc3nc(N)ncc3C2=O)cc1Cl	-32.44	–
CC(=O)c1ccc(OCC(O)Cn2ccnc2)cc1 (stereo not given)	–	57.01
CNCc1ccc(N)nc1	–	63.11
COc1cccc(CNCC2CCOC2)c1 (stereo not given)	–	52.55
CCn1nc(CC(C)C)cc1C(=O)N1CCC(N)C1 (stereo not given)	–	-11.21
CC(C)(CO)NCC(O)c1cccc(Cl)c1 (stereo not given)	–	48.83
O=C(NCc1cccnc1)c1cn2cccnc2n1	–	-2.314
